Test results from PubChem BioAssay (NCI).
This is part of a sample that, as a whole, favours compounds with a hit. Of some 83,000 tested, about 20% had one in any assay.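 The test compound was applied at a single concentration to cells in 96-well plates for 48 hours, and percent growth was recorded.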 Calls of active or inactive are those of the source. Rule for the calls: active = growth percent below 10; inactive = the rest.

Columns and labels:
Assay in all cases: NCI-60 one-dose screen, 48 h (100 = growth as untreated, 0 = no growth, -100 = all killed)
Conditions in all cases: 10 µM unless noted
SR leukemia = tested on: SR leukemia
RPMI-8226 leukemia = tested on: RPMI-8226 leukemia
OVCAR-8 ovarian = tested on: OVCAR-8 ovarian
OVCAR-5 ovarian = tested on: OVCAR-5 ovarian
OVCAR-4 ovarian = tested on: OVCAR-4 ovarian
SK-OV-3 ovarian = tested on: SK-OV-3 ovarian
IGROV1 ovarian = tested on: IGROV1 ovarian
OVCAR-3 ovarian = tested on: OVCAR-3 ovarian
HS 578T breast = tested on: HS 578T breast
NCI/ADR-RES ovarian = tested on: NCI/ADR-RES ovarian
T-47D breast = tested on: T-47D breast
BT-549 breast = tested on: BT-549 breast
MDA-MB-435 melanoma = tested on: MDA-MB-435 melanoma
SW-620 colon = tested on: SW-620 colon
MCF7 breast = tested on: MCF7 breast
HCT-116 colon = tested on: HCT-116 colon
HCC-2998 colon = tested on: HCC-2998 colon
KM12 colon = tested on: KM12 colon

Measured: growth

O=S(=O)(NCCNc1nccc(-c2c(-c3ccc(F)c(O)c3)nc3occn23)n1)c1ccc(Cl)cc1
inactive: SR leukemia 75.8% | RPMI-8226 leukemia 85.3% | OVCAR-8 ovarian 86% | OVCAR-5 ovarian 127% | OVCAR-4 ovarian 109% | SK-OV-3 ovarian 87.1% | IGROV1 ovarian 87.4% | OVCAR-3 ovarian 104% | HS 578T breast 89% | NCI/ADR-RES ovarian 102% | T-47D breast 92.3% | BT-549 breast 107% | MDA-MB-435 melanoma 38.6% | SW-620 colon 112% | MCF7 breast 71.6% | HCT-116 colon 60.9% | HCC-2998 colon 102% | KM12 colon 84%

CN1CCc2nc3sc(C(N)=O)c(N)c3c(-c3cccs3)c2C1
inactive: SR leukemia 22.8% | RPMI-8226 leukemia 75.7% | OVCAR-8 ovarian 22.2% | OVCAR-5 ovarian 15.1% | OVCAR-4 ovarian 64.5% | SK-OV-3 ovarian 57.4% | IGROV1 ovarian 26.2% | HS 578T breast 32.4% | NCI/ADR-RES ovarian 40.6% | T-47D breast 42.9% | BT-549 breast 10.7% | MDA-MB-435 melanoma 29.6% | SW-620 colon 35% | MCF7 breast 12.6% | HCC-2998 colon 53.5%
active: OVCAR-3 ovarian -32.5% | HCT-116 colon 4.02% | KM12 colon 6.55%

CC/C(=C(/c1ccc(Cl)cc1)c1ccc(OCCN2CCCCC2)cc1)c1ccc(OC)cc1
active: SR leukemia -22.2% | RPMI-8226 leukemia -10.5%
inactive: OVCAR-8 ovarian 65.9% | OVCAR-5 ovarian 65.4% | OVCAR-4 ovarian 69.3% | SK-OV-3 ovarian 94.9% | IGROV1 ovarian 80.5% | OVCAR-3 ovarian 66.4% | HS 578T breast 85.3% | NCI/ADR-RES ovarian 71.8% | T-47D breast 32.3% | BT-549 breast 78.2% | MDA-MB-435 melanoma 65.6% | SW-620 colon 39.1% | MCF7 breast 15.3% | HCT-116 colon 46.9% | HCC-2998 colon 71%

Cc1ccc(C(=O)c2ccc(CC(=O)N/N=C/c3ccccc3O)n2C)cc1
inactive: SR leukemia 56.2% | RPMI-8226 leukemia 81.4% | OVCAR-8 ovarian 79% | OVCAR-5 ovarian 92% | OVCAR-4 ovarian 60.2% | SK-OV-3 ovarian 90.4% | IGROV1 ovarian 80.9% | OVCAR-3 ovarian 80.3% | HS 578T breast 104% | NCI/ADR-RES ovarian 69.4% | T-47D breast 75.6% | BT-549 breast 85.1% | MDA-MB-435 melanoma 83.2% | SW-620 colon 89.6% | MCF7 breast 81.5% | HCT-116 colon 92.1% | HCC-2998 colon 92.1%

N#CC(C#N)N=Nc1ccc(Br)cc1
active: SR leukemia -15.2% | T-47D breast 8.56%
inactive: RPMI-8226 leukemia 11.5% | OVCAR-8 ovarian 28% | OVCAR-5 ovarian 68.3% | OVCAR-4 ovarian 17.7% | SK-OV-3 ovarian 60.3% | IGROV1 ovarian 49.1% | OVCAR-3 ovarian 17.7% | HS 578T breast 87.1% | NCI/ADR-RES ovarian 60.9% | BT-549 breast 49.2% | MDA-MB-435 melanoma 71.7% | SW-620 colon 18.4% | MCF7 breast 19.4% | HCT-116 colon 13.4% | HCC-2998 colon 46% | KM12 colon 80.8%

CCN(CC)c1ccc(\C=N/N=C(N)/C(N)=N\N=C/c2ccc(N(CC)CC)cc2)cc1
inactive: SR leukemia 87.6% | RPMI-8226 leukemia 99% | OVCAR-8 ovarian 99% | OVCAR-5 ovarian 126% | OVCAR-4 ovarian 110% | SK-OV-3 ovarian 102% | IGROV1 ovarian 105% | OVCAR-3 ovarian 115% | HS 578T breast 103% | NCI/ADR-RES ovarian 101% | T-47D breast 104% | BT-549 breast 104% | MDA-MB-435 melanoma 101% | SW-620 colon 104% | MCF7 breast 106% | HCT-116 colon 105% | HCC-2998 colon 114% | KM12 colon 106%

CCn1cc(C(=O)NNC(=S)Nc2ccc(C)cc2)c(=O)c2ccc(C)nc21
inactive: SR leukemia 104% | RPMI-8226 leukemia 98.9% | OVCAR-8 ovarian 95.6% | OVCAR-5 ovarian 107% | OVCAR-4 ovarian 102% | SK-OV-3 ovarian 106% | IGROV1 ovarian 95.7% | OVCAR-3 ovarian 103% | HS 578T breast 95.8% | NCI/ADR-RES ovarian 95.6% | T-47D breast 88.1% | BT-549 breast 97.1% | MDA-MB-435 melanoma 101% | SW-620 colon 99.2% | MCF7 breast 97.2% | HCT-116 colon 93% | HCC-2998 colon 92.7% | KM12 colon 103%

Cc1c(O)cc(-c2cnc(Nc3ccccc3)s2)c(O)c1C
inactive: SR leukemia 87.4% | RPMI-8226 leukemia 82.5% | OVCAR-8 ovarian 94% | OVCAR-5 ovarian 111% | OVCAR-4 ovarian 84.8% | SK-OV-3 ovarian 94.5% | IGROV1 ovarian 79.2% | OVCAR-3 ovarian 102% | HS 578T breast 87.5% | NCI/ADR-RES ovarian 96.5% | T-47D breast 68.6% | BT-549 breast 91.8% | MDA-MB-435 melanoma 101% | SW-620 colon 104% | MCF7 breast 82.2% | HCT-116 colon 97.8% | HCC-2998 colon 118%

CCC(C(=O)[C@@H](C)[C@@H](O)[C@H](C)[C@@H]1O[C@@H]([C@@H](CC)C(=O)ONC(=O)c2ccccc2)CC[C@@H]1C)[C@H]1O[C@]2(C=CC(=O)[C@]3(CC[C@@](C)([C@H]4CC[C@](O)(CC)[C@H](C)O4)O3)O2)[C@H](C)C[C@@H]1C (stereo partly specified)
active: SR leukemia -22.5% | RPMI-8226 leukemia 7.88% | OVCAR-5 ovarian -4.48% | IGROV1 ovarian -76.2% | OVCAR-3 ovarian -71.1% | HS 578T breast -2.36% | BT-549 breast 6.21% | MCF7 breast 3.51% | HCT-116 colon -36.9%
inactive: OVCAR-8 ovarian 12.2% | OVCAR-4 ovarian 35.6% | SK-OV-3 ovarian 95.2% | NCI/ADR-RES ovarian 12.1% | T-47D breast 21.4% | MDA-MB-435 melanoma 20.8% | SW-620 colon 19.7% | HCC-2998 colon 20.7% | KM12 colon 16.2%

O=C(Nc1ccccc1)Nc1ncnc2c1ncn2-c1ccc(Cl)cc1
inactive: SR leukemia 74.1% | RPMI-8226 leukemia 100% | OVCAR-8 ovarian 83.7% | OVCAR-5 ovarian 74.5% | SK-OV-3 ovarian 75.4% | IGROV1 ovarian 78.5% | OVCAR-3 ovarian 99.5% | HS 578T breast 79.8% | NCI/ADR-RES ovarian 74.6% | T-47D breast 63.8% | BT-549 breast 102% | MDA-MB-435 melanoma 92.1% | SW-620 colon 97.7% | MCF7 breast 82.5% | HCT-116 colon 36.6% | HCC-2998 colon 105%
active: OVCAR-4 ovarian -29.6%

CCCCCN1C(=O)/C(=c2\sc3n(c2=O)C2C(NN=3)N(CC)C(=O)N2CC)c2ccccc21 (stereo unspecified)
inactive: SK-OV-3 ovarian 13.3% | T-47D breast 23.3% | BT-549 breast 19.5% | MCF7 breast 12%
active: SR leukemia 1.69% | RPMI-8226 leukemia 8.52% | OVCAR-8 ovarian -53.2% | OVCAR-5 ovarian -4.09% | OVCAR-4 ovarian -56.7% | IGROV1 ovarian 2.27% | OVCAR-3 ovarian -74.5% | HS 578T breast -17.6% | NCI/ADR-RES ovarian -11.1% | MDA-MB-435 melanoma -60.1% | SW-620 colon -42.1% | HCT-116 colon -72.1% | HCC-2998 colon -17.1%

[O-]/[N+](=C\c1ccc(-n2cc(Cc3ccccc3Cc3cn(-c4ccc(/C=[N+](/[O-])c5ccccc5)cc4)nn3)nn2)cc1)c1ccccc1
inactive: SR leukemia 95% | RPMI-8226 leukemia 103% | OVCAR-8 ovarian 103% | OVCAR-5 ovarian 112% | OVCAR-4 ovarian 99.3% | SK-OV-3 ovarian 106% | IGROV1 ovarian 95.4% | OVCAR-3 ovarian 102% | HS 578T breast 110% | NCI/ADR-RES ovarian 97.6% | T-47D breast 93.8% | BT-549 breast 83.3% | MDA-MB-435 melanoma 109% | SW-620 colon 102% | MCF7 breast 90.6% | HCT-116 colon 91.2% | HCC-2998 colon 104% | KM12 colon 98.8%

COc1ccc(-c2ccc(=O)oc2-c2cc(OC)c(OC)c(OC)c2)cc1O
active: SR leukemia 0.907% | RPMI-8226 leukemia 9.69% | IGROV1 ovarian 3.86% | OVCAR-3 ovarian -72.7% | HS 578T breast -2.33% | BT-549 breast 5.78% | MDA-MB-435 melanoma -37.5% | SW-620 colon 9.8% | MCF7 breast 1.84% | HCT-116 colon -67.4% | HCC-2998 colon -2.78% | KM12 colon 1.71%
inactive: OVCAR-8 ovarian 14.2% | OVCAR-5 ovarian 22.8% | OVCAR-4 ovarian 39.8% | SK-OV-3 ovarian 25.9% | NCI/ADR-RES ovarian 12.9% | T-47D breast 67.8%

Cc1cn(-c2cc(NC(=O)c3cccc(C#Cc4cccc5[nH]nc(N)c45)c3)cc(C(F)(F)F)c2)cn1
inactive: SR leukemia 28.3% | RPMI-8226 leukemia 13.8% | OVCAR-8 ovarian 28.5% | OVCAR-5 ovarian 28.8% | OVCAR-4 ovarian 45.6% | SK-OV-3 ovarian 99.4% | IGROV1 ovarian 15.4% | OVCAR-3 ovarian 75.3% | HS 578T breast 31.4% | NCI/ADR-RES ovarian 67.1% | T-47D breast 39.2% | BT-549 breast 30.3% | MDA-MB-435 melanoma 36.1% | SW-620 colon 44.1% | MCF7 breast 34.2% | HCT-116 colon 23.5% | HCC-2998 colon 39.1%

COc1ccc2c(c1)CC[C@H](O)/C2=C/c1cc(OC)c(OC)c(OC)c1
active: SR leukemia -5.45% | OVCAR-3 ovarian -18.3% | NCI/ADR-RES ovarian 6.93% | BT-549 breast 4.02% | MDA-MB-435 melanoma -54.4% | HCT-116 colon 2.27%
inactive: RPMI-8226 leukemia 34.3% | OVCAR-8 ovarian 16.1% | OVCAR-5 ovarian 61% | OVCAR-4 ovarian 41.1% | SK-OV-3 ovarian 13.9% | IGROV1 ovarian 27.8% | HS 578T breast 33.3% | T-47D breast 51.9% | SW-620 colon 21.1% | MCF7 breast 16% | HCC-2998 colon 22.1%

CC(=O)N1N=C(c2ccc(Nc3nc(Nc4ccccc4)nc(Nc4ccccc4)n3)cc2)CC1c1ccccc1 (stereo unspecified)
inactive: SR leukemia 62.3% | RPMI-8226 leukemia 59.9% | OVCAR-8 ovarian 82.9% | OVCAR-5 ovarian 91.9% | OVCAR-4 ovarian 96.5% | SK-OV-3 ovarian 95.5% | IGROV1 ovarian 54.1% | OVCAR-3 ovarian 88.6% | HS 578T breast 89.3% | NCI/ADR-RES ovarian 84.6% | T-47D breast 46.5% | BT-549 breast 87.2% | MDA-MB-435 melanoma 101% | SW-620 colon 99% | MCF7 breast 67.5% | HCT-116 colon 77.1% | HCC-2998 colon 99.2%

S=c1sc2c(Cl)nc(-c3cccnc3)nc2n1-c1ccccc1
inactive: OVCAR-8 ovarian 18% | OVCAR-5 ovarian 125% | OVCAR-4 ovarian 70.6% | SK-OV-3 ovarian 87.9% | OVCAR-3 ovarian 52.2% | HS 578T breast 55.9% | NCI/ADR-RES ovarian 60.2% | BT-549 breast 27.9% | MDA-MB-435 melanoma 41.2%
active: SR leukemia -27.2% | RPMI-8226 leukemia -3.47% | IGROV1 ovarian -60.2% | T-47D breast -14.5% | SW-620 colon 0.199% | MCF7 breast 3.63% | HCT-116 colon 1.57%
